# In PubChem BioAssay AID602364 (National Center for Advancing Translational Sciences (NCATS), 2012):
# Records with an inconclusive call do not appear. Activity calls are given as the source filed them. Calls follow the shape of the dose curve; as a rule, active = well fitted inhibition curve with a large enough effect; inconclusive = small, poorly fitted or top-dose-only effect; inactive = flat fitted curve, though single readings scatter.
# Molecular target: Luciferin 4-monooxygenase (Photinus pyralis) (UniProt P08659)
# Sequence (P08659 whole entry, looked up): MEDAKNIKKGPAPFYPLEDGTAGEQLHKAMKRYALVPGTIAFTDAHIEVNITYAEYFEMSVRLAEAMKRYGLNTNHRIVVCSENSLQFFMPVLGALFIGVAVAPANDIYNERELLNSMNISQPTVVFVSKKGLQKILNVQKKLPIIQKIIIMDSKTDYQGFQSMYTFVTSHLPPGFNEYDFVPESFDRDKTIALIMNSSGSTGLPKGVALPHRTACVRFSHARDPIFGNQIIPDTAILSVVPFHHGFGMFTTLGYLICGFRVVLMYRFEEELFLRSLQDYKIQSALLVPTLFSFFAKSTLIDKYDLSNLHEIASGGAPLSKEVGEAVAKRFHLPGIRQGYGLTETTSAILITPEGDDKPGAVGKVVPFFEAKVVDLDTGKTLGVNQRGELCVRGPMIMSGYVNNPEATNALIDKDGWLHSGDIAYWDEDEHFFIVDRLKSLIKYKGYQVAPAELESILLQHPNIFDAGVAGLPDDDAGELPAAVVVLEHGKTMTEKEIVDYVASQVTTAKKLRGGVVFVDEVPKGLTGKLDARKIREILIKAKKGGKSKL
# Assay: FLuc inhibitory activity for the follow-up compounds in a biochemical assay with 1mM ATP
# Settings: purified P. pyralis luciferase, luminescence; series mostly up to 57.5 µM
# Outline: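 Purified P. pyralis luciferase (10nM) with 10uM D-luciferin (KM) and 1mM ATP in Tris acetate pH 7.5, Mg acetate; 12-point qHTS titration ~60uM–0.3nM; luminescence read by CCD imager.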
row,Compound,Potency
1,CCOc1ccc2nc(NC(=O)Cc3cccs3)sc2c1,3660 nM (active)
2,COc1ccc2nc(NC(=O)c3ccc4ncsc4c3)sc2c1,1460 nM (active)
3,COc1ccc(Br)cc1C(=O)Nc1ccc(C(=O)O)cc1,inactive
